# Test results reported in PMC4336329 (PLoS ONE, 2015).
# About 14,000 (4.5%) of roughly 310,000 compounds showed an effect of 50% or more. The effect is printed as a negative number. The full list was thinned out, with strong results kept by preference.
# Biological target: human ether-à-go-go-related gene (hERG) potassium channel (human, UniProt Q12809)
# Assay: primary screen, population patch clamp on CHO cells stably expressing hERG; higher = less effect of the substance
# 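Also: peak tail current of the secondary pulse compared with the same well before compound.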
# human ether-à-go-go-related gene (hERG) potassium channel, sequence (Q12809 whole entry, looked up): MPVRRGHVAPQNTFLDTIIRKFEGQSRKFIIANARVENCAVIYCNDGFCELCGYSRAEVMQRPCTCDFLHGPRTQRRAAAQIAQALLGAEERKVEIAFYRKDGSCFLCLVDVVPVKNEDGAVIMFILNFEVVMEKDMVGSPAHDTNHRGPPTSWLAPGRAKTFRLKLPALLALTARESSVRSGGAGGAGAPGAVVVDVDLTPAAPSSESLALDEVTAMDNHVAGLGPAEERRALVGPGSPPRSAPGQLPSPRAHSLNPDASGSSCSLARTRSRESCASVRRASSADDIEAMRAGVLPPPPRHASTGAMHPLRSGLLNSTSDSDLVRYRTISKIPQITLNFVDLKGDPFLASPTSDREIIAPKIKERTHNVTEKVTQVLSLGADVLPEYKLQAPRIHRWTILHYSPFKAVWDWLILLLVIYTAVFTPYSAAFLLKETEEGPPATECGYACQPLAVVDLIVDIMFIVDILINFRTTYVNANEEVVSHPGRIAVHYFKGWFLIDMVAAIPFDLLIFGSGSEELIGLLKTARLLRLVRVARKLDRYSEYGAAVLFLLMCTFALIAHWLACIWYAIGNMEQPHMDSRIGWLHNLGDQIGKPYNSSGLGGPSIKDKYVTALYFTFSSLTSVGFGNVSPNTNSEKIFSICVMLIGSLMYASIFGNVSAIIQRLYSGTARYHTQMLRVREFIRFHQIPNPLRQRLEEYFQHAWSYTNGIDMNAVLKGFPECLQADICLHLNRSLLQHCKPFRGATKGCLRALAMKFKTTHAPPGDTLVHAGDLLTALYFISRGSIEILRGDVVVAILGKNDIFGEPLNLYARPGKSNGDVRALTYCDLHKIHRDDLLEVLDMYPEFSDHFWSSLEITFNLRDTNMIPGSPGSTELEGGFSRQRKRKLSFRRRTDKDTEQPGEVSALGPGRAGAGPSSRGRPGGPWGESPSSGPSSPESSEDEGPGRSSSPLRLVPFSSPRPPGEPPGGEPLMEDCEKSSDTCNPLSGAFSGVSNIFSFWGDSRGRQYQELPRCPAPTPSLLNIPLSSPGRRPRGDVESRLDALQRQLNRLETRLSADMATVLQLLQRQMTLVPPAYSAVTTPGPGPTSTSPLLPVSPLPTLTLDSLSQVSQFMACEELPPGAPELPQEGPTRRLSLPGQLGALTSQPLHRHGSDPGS
row,Compound,"hERG current change (%, negative = inhibition) at 10uM [%]"
1,COc1ccc(-c2oc3ncn(Cc4ccco4)c(=N)c3c2-c2ccc(OC)cc2)cc1,-49.4
2,COc1ccc(CC(=O)N/N=C/c2ccc(C)s2)cc1,11
3,O=C(NCCCN1CCCC1=O)c1nnc(Cc2c(F)cccc2Cl)o1,1.34
4,Cn1c(SCc2cc(=O)n3cc(Br)ccc3n2)nnc1C1COc2ccccc2O1 (stereo not drawn),-72
5,COc1ccc(-c2cc(CCCC(=O)NCCc3ccc(OC)cc3OC)no2)cc1,5.37
6,Cc1ccc(NC(=O)Cc2ccc(Cl)c(Cl)c2)cc1S(=O)(=O)N(C)C,7.88
7,CN1CCN(CCOCCOc2ccc(Br)cc2Cl)CC1.O=C(O)C(=O)O,-14.2
8,COc1ccc(NC(=O)C2CCCN(c3cc(C)nc4ncnn34)C2)cc1 (stereo not drawn),-12.5
9,O=C(Nc1ccccc1C(=O)NCCCN1CCOCC1)c1cccc([N+](=O)[O-])c1,-52.7
10,COCCSc1ccccc1C(=O)N1CCN(c2ccccc2OC)CC1,8.73
11,Cn1nc([N+](=O)[O-])nc1Sc1cccc2cccnc12,13.9
12,Cc1nonc1OCCNCCNc1ccc([N+](=O)[O-])c2cccnc12,-52.2
13,O=C(CN1CCN(c2ccccn2)CC1)Nc1ccc(Cl)c(C(F)(F)F)c1,-7.97
14,Cc1noc(C)c1S(=O)(=O)N1CCC(C(=O)c2ccccc2)CC1,-43
15,Cc1oc(-c2ccc(Cl)cc2)nc1CN1CCC(C(=O)NCc2cccs2)CC1,-61.5
16,Cc1ccc(C(=O)NC(=S)NCc2cccnc2)cc1,-7.52
17,Cc1c(NC(=O)CN(c2ccc(F)cc2)S(=O)(=O)c2ccccc2)c(=O)n(-c2ccccc2)n1C,-0.664
18,CCOC(=O)c1ccc(NC(=S)Nc2ccc3[nH]c(=O)[nH]c3c2)cc1,1.23
19,Cc1ccc(C)c(NS(=O)(=O)c2cc3c4c(c2)CC(=O)N4CCC3)c1,4.86
20,COC(=O)c1cc(Br)c(=O)n(Cc2ccncc2)c1,-1.41
21,COc1ccc(-c2csc3ncnc(N4CCN(C(=O)c5ccco5)CC4)c23)cc1,-75.3
22,O=C(CN1N=C(c2ccc(Cl)cc2)CCC1=O)NCc1cccnc1,-26.4
23,CCC(Sc1nc2ccccc2c(=O)n1CCN1CCOCC1)C(=O)NCc1cccnc1 (stereo not drawn),-37
24,Cc1ccc(C(=O)N/C(=C/c2ccc(C(C)C)cc2)C(=O)NCCCN2CCOCC2)cc1,-65.8

row,Compound,"hERG current change (%, negative = inhibition) at 10uM [%]"
1,COc1cccc(C(=O)C2CCCN(C(=O)CCc3scnc3C)C2)c1 (stereo not drawn),-12.7
2,CCOc1ccc(NC(=O)NCCN2CCN(c3ccccc3F)CC2)cc1,-62.3
3,CCOC(=O)N1CCC(NC(=O)CC2C(=O)NCCN2Cc2ccccc2F)CC1 (stereo not drawn),11.8
4,O=C(Nc1ccnn1C1CCN(Cc2c(F)cccc2Cl)CC1)C1CCCC1,-32.1
5,COc1ccc(C(C)=O)cc1COC(=O)CCNS(=O)(=O)c1ccc(C)c(C)c1,-38.3
6,CCS(=O)(=O)c1ccc(C(=O)Nc2cccc(Cl)c2)c(Cl)c1Cl,-3.97
7,CN(C(=O)CO/N=C/c1ccc(OC(F)F)cc1)C1CCS(=O)(=O)C1 (stereo not drawn),-59.2
8,COc1cccc(CNC(=O)C2CCN(S(=O)(=O)N3CCC(C)CC3)CC2)c1,-3.44
9,O=C(CCc1ccccc1)NNC(=O)c1ccco1,5.99
10,Cc1ccc(NC(=O)c2cc(S(=O)(=O)N3CCOCC3)cs2)cc1,-8.31
11,Cc1ccc(C2NC(=O)NC3=C2CCc2ccccc23)cc1 (stereo not drawn),2.59
12,COc1cccc(NC(=O)CCNS(=O)(=O)c2ccc(Br)s2)c1,-32.6
13,Cc1cccc(NC(=O)CN2CCN(C(=O)C3CCN(C(=O)/C=C/c4ccccc4)CC3)CC2)c1C,-73.9
14,O=S(=O)(N1CCOCC1)N1CCCN(S(=O)(=O)N2CCOCC2)CC1,5.76
15,Cn1c(SCc2nc(-c3ccc(Br)cc3)no2)nnc1-c1ccco1,-49.6
16,CCC(=O)C1CCCN(C(=O)CCc2nnc(-c3ccc4c(c3)OCO4)o2)C1 (stereo not drawn),-8.82
17,COc1ccc(-c2csc(N(CCCN(C)C)C(=O)c3ccccc3F)n2)cc1.Cl,-35.3
18,C=CCN1C(=O)S/C(=C/c2ccc(Sc3nc4ccccc4[nH]3)o2)C1=O,3.61
19,O=C1CNC(=O)/C1=C/c1ccc(Br)cc1,16.7
20,CC(=O)Nc1ccc(NC(=O)COc2ccc3c(c2)CCC3)cc1,24.5
21,O=C(COC(=O)c1cc(Cl)ccc1[N+](=O)[O-])NCc1ccc(Cl)cc1Cl,-11.8
22,CN(C)CCn1c(NCc2ccc3c(c2)OCO3)nc2ccccc21.Cl,-59.5
23,CCOC(=O)c1sc(NC(=O)c2ccc3nc[nH]c3c2)nc1C,8.25
24,COC(=O)/C(=C\Nc1ccccc1)NC(=O)c1ccc(Cl)cc1Cl,-17.2

row,Compound,"hERG current change (%, negative = inhibition) at 10uM [%]"
1,O=C(COC(=O)CCc1ccc(S(=O)(=O)N2CCOCC2)cc1)NC1CCCCCC1,-10.8
2,O=C(CN1CCN(c2ccccn2)CC1)Nc1cccc(F)c1,5.56
3,O=C(CN1C2=NCCCN2c2ccccc21)c1cccs1,-18.4
4,Cc1nc2ccccn2c1C(=O)CSc1ccc(Cl)cc1Cl,-4.24
5,O=C(C(=O)N1CCN(C(=O)c2ccco2)CC1)c1c[nH]c2ccccc12,-2.67
6,O=C(CN1CCCCC1)Nc1cc(Cl)ccc1Cl,-0.685
7,CC(=O)Nc1ccc(NC(=O)CSc2nnc3ccc(-c4cccnc4)nn23)cc1,19.8
8,O=C(CCc1nc2ccccc2n1-c1ccccc1)NCCO,6.97
9,COc1ccccc1CN1CCC(n2nccc2NC(=O)CCCc2ccccc2)CC1,-85.2
10,COc1ccccc1CCC(=O)Nc1nc2ccccc2[nH]1,15.7
11,COc1ccc(CN2CCCC(CNC(=O)c3ccc(F)cc3)C2)cc1OC (stereo not drawn),-70.6
12,O=C(Nc1ccc([N+](=O)[O-])cc1)C1(c2ccccc2)CCOCC1,-69.1
13,O=S(=O)(c1ccccc1C(F)(F)F)N1CCC(n2cnc3ccccc32)CC1,-60.5
14,Cc1ccc(CN(C)CC(=O)NC(C)c2ccccc2)cc1 (stereo not drawn),-16
15,Cc1cc(C)c2c(=O)[nH]n(C3CCCCCC3)c2n1,23.5
16,O=C(CC(SCCO)c1ccc([N+](=O)[O-])cc1)c1ccco1 (stereo not drawn),-35.7
17,O=C(O)c1ccccc1NS(=O)(=O)c1ccc2c3c(cccc13)C(=O)N2,16.1
18,CN1CCN(C(=O)C2=C[C@@H](c3ccccc3)C[C@@H](OCCCCO)O2)CC1,-6.11
19,COCC1CCN(Cc2nc(COc3ccccc3)no2)C1 (stereo not drawn),12.3
20,Nc1ccn([C@H]2CS[C@@H](CO)O2)c(=O)n1,18
21,Cc1nc2cc(CO)ccc2s1,9.23
22,COc1ccc2[nH]c3c(=O)n(CCCN4CCOCC4)cnc3c2c1,-3.86
23,COc1ccccc1C(=O)Nc1ccccc1C(=O)NC1CCCCC1,-1.19
24,COc1cc2c(cc1OC)C(C1c3cc4c(cc3CCN1C)OCO4)OC2=O (stereo not drawn),4.1

row,Compound,"hERG current change (%, negative = inhibition) at 10uM [%]"
1,N=c1c(C(=O)NCC2CCCO2)cc2c(=O)n3ccccc3nc2n1Cc1ccccc1Cl (stereo not drawn),-67.9
2,S=C(NCCN1CCOCC1)Nc1ccc(Cl)cc1,5.48
3,O=C(c1oc(=O)c2ccccc2c1-c1ccccc1)N1CCC(O)CC1,-11.6
4,C=CCn1c(=N)n(CC(O)COc2ccccc2OC)c2ccccc21.Cl (stereo not drawn),-67
5,CCN(CC(=O)Nc1c(F)cccc1F)C(=O)CCN1C(=O)c2cccc([N+](=O)[O-])c2C1=O,16.2
6,Cc1cc(NC(=O)CSc2nc(C3CCCCC3)nc3ccccc23)no1,18.9
7,Cc1cc(C)n(C(=O)COc2ccccc2C)n1,-3.33
8,Cn1c(=O)c2cn(Cc3ccc(Cl)cc3)cc2n(C)c1=O,-1.75
9,O=C(c1cccnc1)N1CCN(c2ccc([N+](=O)[O-])cc2Cl)CC1,-65
10,CC1(OC(=O)CCc2ccccc2)C(=O)C=C2C=C(c3ccc(C#N)cc3)N(CC3CC3)C=C2C1=O (stereo not drawn),-44.6
11,COc1cccc(CNC(=O)c2ccccc2SCC(=O)N2CCCC2)c1,-22.7
12,COc1ccc(N2CCN(C(CNC(=O)Oc3ccccc3)c3cccnc3)CC2)cc1 (stereo not drawn),-27.5
13,O=C(NN1C(=O)c2ccccc2C1=O)c1ccncc1,10.4
14,COc1ccc(-c2cc(C(=O)N(C)Cc3cccc(OC)c3OC)c3ccccc3n2)cc1OC,-28.8
15,O=C(CSc1nc(-c2ccccc2)cc(=O)[nH]1)N1CCOCC1,5.84
16,CCCCn1c(SCC(=O)Nc2cc(C)on2)nnc1-c1ccco1,-23.3
17,O=C1c2ccccc2S(=O)(=O)c2cc(C(=O)N3CCN(c4ccccc4)CC3)ccc21,-25
18,COc1ccc(C(=O)c2cnc3ccccc3c2-c2ccccc2)cc1,-9.47
19,O=C(CN1CCC(C(=O)c2ccc(F)cc2)CC1)Nc1ccccc1Cl,-20.5
20,CN(C)CCN(C)Cc1ccccc1Sc1cccc2ccccc12.Cl,-65.3
21,Cc1ccc(NC(=O)CCN2CCN(C/C=C/c3ccccc3)CC2)cc1C.Cl,-71.8
